The other results are listed elsewhere or left out. Activity calls are given as the source filed them.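 The calls were made as follows, unless noted: active = GFP response vs DMSO above about 150% (limit read from the data); inconclusive = fewer than 70 events counted for a yeast strain; inactive = the rest.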
Tests used:
[1] = inhibitors of CD8+ T cell-vesicle binding, pilot screen, LFA-1/ICAM-1 modulator project, MLPCN validation set, flow cytometry (AID 2523;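 active = response below a set limit, under 55% cells CD8-positive and vesicle-bound, and CD8 cells' 90th-percentile brightness under 279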;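 as to vesicle binding response: mean PE anti-B7-1 fluorescence of CD8+ cells relative to row control; 100% = QL9-loaded vesicles with DMSO vehicle in the same plate row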); conditions: 2C mouse CD8+ T cells, at 7 µM, stronger effect = lower value; double positive events: measured here: CD8+/vesicle+ event percentage
[2] = target: Integrin beta-1 (Homo sapiens) + Integrin alpha-4 (Homo sapiens) (UniProt P13612+P05556); test: inhibition of HUTS-21 binding to VLA-4, pilot screen, VLA-4 allosteric modulator project, U937 cells, HUTS-21 mAb, flow cytometry, validation set (AID 2674;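 active = inhibition above 50%, about 3 SD of the validation set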;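 also: antibody binding induced by the VLA-4 ligand LDV present at three times its Kd; 0% = LDV ligand with antibody and no compound and 100% = antibody without LDV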); conditions: HUTS-21 LIBS mAb binding, at 6.7 µM, stronger effect = higher value, binding induced by LDV ligand
[3] = target: Beta-adrenergic receptor kinase 1 (Homo sapiens) (UniProt P25098); test: GRK2 binders displacing RNA aptamer, biochemical, validation, human GRK2, bead flow cytometry (AID 488806;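 active = aptamer binding inhibition above 30%, about 3 SD of noise from non-fluorescent compounds; inactive = inhibition at or below 30%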); conditions: bead-bound GRK2, FAM-aptamer displacement, at 10 µM, stronger effect = higher value
[4] = target: Beta-2 adrenergic receptor (Homo sapiens) (UniProt P07550); test: beta2AR agonists driving receptor internalization, pilot screen, cell-based, FAP fluorogen, flow cytometry, validation set (AID 504459;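 active = percent response above 42, roughly 3 SD of non-fluorescent test compounds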;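 also: agonist-driven loss of surface beta2AR via internalization measured by FAP dye flow cytometry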); conditions: Am2.2-beta2AR cells, FAP surface receptor flow cytometry; at 10 µM; stronger effect = higher value
[5] = target: AP-2 complex subunit beta (Homo sapiens) (UniProt P63010); test: inhibitors of arrestin peptide binding to AP2, pilot screen, biochemical, validation set, GST-AP2 beads, flow cytometry (AID 504541;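 active = inhibition above 54%, about 3 SD of non-fluorescent compounds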;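 also: AP2 carries R879A mutation and is captured from E. coli lysate; bead-bound FITC arrestin peptide fluorescence measuring arrestin peptide binding to AP2; 0% = DMSO wells and 100% = excess unlabeled arrestin peptide control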); conditions: FITC arrestin peptide, at 10 µM, stronger effect = higher value, AP2 beta2 appendage fragment, R879A mutant
[6] = yeast V-ATPase proton transport modulators, S. cerevisiae, pHLuorin, HTS validation (AID 504600; in the data active = response above about 15%;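 also: plate controls were DMSO for no effect and reference compound for full effect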); conditions: S. cerevisiae pHLuorin cytosolic pH, at 10 µM, stronger effect = higher value
[7] = tested on: anti-desmoglein-3 scFv antibody binding to human DSG3; test: inhibitors of anti-DSG3 scFv binding to DSG3, pilot screen, biochemical, validation compound set, bead-based, flow cytometry (AID 588368;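 active = binding below the plate cutoff, the plate median minus 3 SD, with a reading above zero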;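 also: signal is the median channel fluorescence of bead-bound GFP antibody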); conditions: Protein G beads, DSG3-Fc, scFv-GFP binding, at 10 µM, stronger effect = lower value
[8] = inhibitors of fungal efflux pumps CDR1, CDR2, MDR1, pilot screen, validation compound set, multiplex, phenotypic (AID 588506;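 active = efflux inhibition above 0.42, the validation set average plus 4 SD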;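 also: Nile Red retained in cells so higher fluorescence means more efflux inhibition; 0 = negative control wells and 1 = enniatin B 25 µM full block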); conditions: S. cerevisiae pump-expressing triplex, Nile Red efflux flow cytometry; at 10 µM; stronger effect = higher value; the pumps come from Candida albicans
[9] = target: ATP-binding cassette sub-family B member 6 (Homo sapiens) (UniProt Q9NP58); test: ABCB6 transporter inhibitors, pilot screen, K562-ABCB6 cells, flow cytometry, validation set (AID 588550;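 active = inhibition above the screen-wide mean plus 3 SD, about 51%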;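 also: 0% = DMSO wells and 100% = benzethonium chloride 70 µM positive control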); conditions: K562-ABCB6 porphyrin accumulation, 1 h, at 10 µM, stronger effect = higher value
[10] = promoters of myeloid differentiation in arrested cells, primary screen, cell-based, GFP/MAC1 double positive, flow cytometry, validation set (AID 588685;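 active = differentiation response of at least 50%, scaled between solvent and reference control, from cells with both markers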;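 also: compound exposure lasts four days before antibody staining and flow analysis; 0% = DMSO wells and 100% = 5 µM fulvestrant positive control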); conditions: ER-HoxA9 marrow cells, stronger effect = higher value, normalized: vehicle 0, fulvestrant 100
[11] = LAP4-GFP expression modulators in yeast, confirmation, cell-based, second cherry pick, flow cytometry (AID 2621;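 active = GFP signal as percent of the solvent control above about 150%, meaning raised reporter expression, limit read from the data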;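 also: ratio of well median GFP fluorescence to plate DMSO mean so 100% = DMSO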); conditions: S. cerevisiae LAP4-GFP strain, 3 h, at 10 µM, stronger effect = higher value
[12] = modulators of MEP2-GFP levels in yeast, confirmation, S. cerevisiae, flow cytometry GFP, second cherry picks (AID 2622;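 active = GFP signal above 150% of the solvent control wells, that is a rise of more than half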;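 also: median channel GFP fluorescence of all gated yeast cells per well; ratio of median GFP to plate DMSO average so 100% = DMSO level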); conditions: S. cerevisiae MEP2-GFP strain, 3 h, at 10 µM, stronger effect = higher value
[13] = RPL19A-GFP modulators in TOR pathway yeast, confirmation, cell-based, S. cerevisiae, flow cytometry, second cherry pick (AID 2623;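 active = under 65% GFP response relative to DMSO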;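 also: median GFP channel fluorescence per well over the all cells gate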); conditions: S. cerevisiae RPL19A-GFP strain, 3 h, at 10 µM, stronger effect = lower value, 100% means same as DMSO wells
[14] = modulators of CIT2-GFP expression in yeast, confirmation, flow cytometry, second cherry pick, single plex (AID 2624);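 also: median green fluorescence per well over all gated yeast cells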; conditions: S. cerevisiae CIT2-GFP strain, 3 h, at 10 µM, stronger effect = higher value, DMSO control wells read 100%
[15] = AGP1-GFP expression modulators, hit retest, confirmation, cell-based, flow cytometry, S. cerevisiae, cherry pick set 2 (AID 2643;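 active = over 150 percent of DMSO response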;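 also: median GFP channel fluorescence over all cells without mother daughter split; sample median GFP divided by mean DMSO control so 100% equals DMSO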); conditions: S. cerevisiae AGP1-GFP strain, 3 h, at 10 µM, stronger effect = higher value
[16] = superoxide lowering in aged yeast cells, pilot screen, validation compound set (AID 2706;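 active = superoxide response below 65% of plate, a cut near 3 SD across the whole screen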;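 also: yeast exposed to compound for one week at 30 degrees C before staining; 100% = mean of all compound wells on the same plate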); conditions: S. cerevisiae aging, superoxide DHE fluorescence; at 10 µM, stronger effect = lower value
[17] = compound autofluorescence in yeast s288c, dose response, artefact control for yeast TOR pathway GFP screen, s288c strain (AID 2757;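 active = fluorescence span over the dose series, or activity score, above about 33, limit read from the data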;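 also: thousands of bead-calibrated equivalent soluble fluorophore molecules from median cell fluorescence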); conditions: S. cerevisiae s288c, 520 nm autofluorescence, flow cytometry, 3 h; at 33 µM; stronger effect = higher value; zero means same as solvent-only cells

Sequence of ATP-binding cassette sub-family B member 6 (Homo sapiens) (Q9NP58 whole entry, looked up): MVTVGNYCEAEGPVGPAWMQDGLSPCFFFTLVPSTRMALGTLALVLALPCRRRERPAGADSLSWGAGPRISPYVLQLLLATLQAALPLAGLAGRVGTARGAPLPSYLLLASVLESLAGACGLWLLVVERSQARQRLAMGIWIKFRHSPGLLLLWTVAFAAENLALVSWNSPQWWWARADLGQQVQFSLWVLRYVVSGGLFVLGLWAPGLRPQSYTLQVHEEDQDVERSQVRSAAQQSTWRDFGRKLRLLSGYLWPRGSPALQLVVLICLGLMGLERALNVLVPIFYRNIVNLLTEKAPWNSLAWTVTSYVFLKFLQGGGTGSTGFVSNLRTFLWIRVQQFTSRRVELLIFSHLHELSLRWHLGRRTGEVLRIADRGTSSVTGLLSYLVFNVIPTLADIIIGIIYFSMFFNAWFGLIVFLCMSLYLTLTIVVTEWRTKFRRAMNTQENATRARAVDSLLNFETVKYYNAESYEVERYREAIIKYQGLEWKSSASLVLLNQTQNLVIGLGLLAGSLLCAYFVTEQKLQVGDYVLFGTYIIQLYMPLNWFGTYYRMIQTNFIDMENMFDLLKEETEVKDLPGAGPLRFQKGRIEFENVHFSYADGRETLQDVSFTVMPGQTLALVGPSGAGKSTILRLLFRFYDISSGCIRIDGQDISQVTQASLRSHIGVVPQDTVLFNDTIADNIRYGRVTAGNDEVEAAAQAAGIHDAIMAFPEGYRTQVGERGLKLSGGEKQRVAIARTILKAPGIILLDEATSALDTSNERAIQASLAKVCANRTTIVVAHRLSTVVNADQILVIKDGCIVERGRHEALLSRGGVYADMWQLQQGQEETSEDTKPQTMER
Sequence of Integrin beta-1 (Homo sapiens) + Integrin alpha-4 (Homo sapiens) (P05556 whole entry, looked up): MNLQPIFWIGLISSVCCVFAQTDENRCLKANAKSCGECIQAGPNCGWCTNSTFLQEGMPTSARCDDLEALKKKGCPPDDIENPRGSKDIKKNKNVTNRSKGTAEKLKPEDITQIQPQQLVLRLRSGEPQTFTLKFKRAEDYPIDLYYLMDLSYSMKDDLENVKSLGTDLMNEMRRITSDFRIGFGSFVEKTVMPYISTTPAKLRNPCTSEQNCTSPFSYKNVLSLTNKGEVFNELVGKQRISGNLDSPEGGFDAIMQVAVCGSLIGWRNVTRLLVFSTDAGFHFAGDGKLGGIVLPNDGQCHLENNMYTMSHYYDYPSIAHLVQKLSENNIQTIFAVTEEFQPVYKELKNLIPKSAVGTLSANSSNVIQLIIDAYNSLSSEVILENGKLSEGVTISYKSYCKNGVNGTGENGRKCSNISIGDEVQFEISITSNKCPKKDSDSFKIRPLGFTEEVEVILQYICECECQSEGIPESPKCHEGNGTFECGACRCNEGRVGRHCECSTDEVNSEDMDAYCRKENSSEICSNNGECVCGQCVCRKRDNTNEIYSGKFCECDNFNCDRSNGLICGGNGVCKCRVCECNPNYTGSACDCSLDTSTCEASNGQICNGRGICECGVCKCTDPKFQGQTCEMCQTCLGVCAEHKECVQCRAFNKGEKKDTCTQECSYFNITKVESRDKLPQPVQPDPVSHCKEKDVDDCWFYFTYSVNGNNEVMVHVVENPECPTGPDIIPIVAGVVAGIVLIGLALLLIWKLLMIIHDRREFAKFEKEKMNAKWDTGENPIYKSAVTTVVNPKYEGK
Sequence of Integrin beta-1 (Homo sapiens) + Integrin alpha-4 (Homo sapiens) (P13612 whole entry, looked up): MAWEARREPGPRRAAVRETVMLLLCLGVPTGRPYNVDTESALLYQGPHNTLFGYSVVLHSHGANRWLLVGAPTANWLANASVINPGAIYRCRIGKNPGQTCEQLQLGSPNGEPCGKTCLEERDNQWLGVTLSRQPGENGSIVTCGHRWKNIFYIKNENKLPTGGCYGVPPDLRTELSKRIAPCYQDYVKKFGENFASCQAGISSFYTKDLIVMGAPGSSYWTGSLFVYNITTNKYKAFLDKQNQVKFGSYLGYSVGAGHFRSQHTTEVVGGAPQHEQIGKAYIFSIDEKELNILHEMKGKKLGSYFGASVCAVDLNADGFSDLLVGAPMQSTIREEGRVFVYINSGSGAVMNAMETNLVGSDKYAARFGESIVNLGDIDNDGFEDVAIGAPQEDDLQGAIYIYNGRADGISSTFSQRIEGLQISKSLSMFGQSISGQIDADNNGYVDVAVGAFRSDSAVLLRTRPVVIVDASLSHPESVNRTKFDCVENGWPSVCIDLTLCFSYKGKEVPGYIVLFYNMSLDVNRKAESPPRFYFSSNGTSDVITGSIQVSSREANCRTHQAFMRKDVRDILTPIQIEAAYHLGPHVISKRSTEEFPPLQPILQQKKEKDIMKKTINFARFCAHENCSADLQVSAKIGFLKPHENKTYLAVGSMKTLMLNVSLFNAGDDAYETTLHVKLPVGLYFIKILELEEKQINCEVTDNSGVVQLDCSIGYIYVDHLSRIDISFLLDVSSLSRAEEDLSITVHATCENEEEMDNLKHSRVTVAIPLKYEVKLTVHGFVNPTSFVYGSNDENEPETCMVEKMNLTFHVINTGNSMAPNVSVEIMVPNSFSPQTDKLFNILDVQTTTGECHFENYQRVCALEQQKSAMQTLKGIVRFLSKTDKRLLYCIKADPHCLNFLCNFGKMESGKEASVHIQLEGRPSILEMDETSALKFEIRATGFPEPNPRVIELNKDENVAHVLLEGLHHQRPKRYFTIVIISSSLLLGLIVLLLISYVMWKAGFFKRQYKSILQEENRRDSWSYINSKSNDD
Sequence of Beta-adrenergic receptor kinase 1 (Homo sapiens) (P25098 whole entry, looked up): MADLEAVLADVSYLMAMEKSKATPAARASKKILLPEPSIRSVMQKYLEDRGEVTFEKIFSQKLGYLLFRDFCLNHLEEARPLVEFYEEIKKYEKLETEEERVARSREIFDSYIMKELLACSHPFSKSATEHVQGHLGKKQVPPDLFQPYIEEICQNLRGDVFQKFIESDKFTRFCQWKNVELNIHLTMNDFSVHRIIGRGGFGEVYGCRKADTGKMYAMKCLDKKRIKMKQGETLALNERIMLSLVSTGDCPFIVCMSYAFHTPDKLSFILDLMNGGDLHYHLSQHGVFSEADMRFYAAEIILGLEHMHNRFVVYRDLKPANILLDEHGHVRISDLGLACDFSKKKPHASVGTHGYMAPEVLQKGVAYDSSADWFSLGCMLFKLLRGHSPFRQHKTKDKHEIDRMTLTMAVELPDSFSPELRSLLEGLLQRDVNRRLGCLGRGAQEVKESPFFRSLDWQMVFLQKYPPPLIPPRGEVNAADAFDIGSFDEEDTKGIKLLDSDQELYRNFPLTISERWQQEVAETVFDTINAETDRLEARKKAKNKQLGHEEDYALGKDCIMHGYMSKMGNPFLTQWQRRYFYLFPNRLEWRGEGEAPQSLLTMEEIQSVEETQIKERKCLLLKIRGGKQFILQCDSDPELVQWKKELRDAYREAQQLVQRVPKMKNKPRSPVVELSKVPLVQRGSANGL
Sequence of Beta-2 adrenergic receptor (Homo sapiens) (P07550 whole entry, looked up): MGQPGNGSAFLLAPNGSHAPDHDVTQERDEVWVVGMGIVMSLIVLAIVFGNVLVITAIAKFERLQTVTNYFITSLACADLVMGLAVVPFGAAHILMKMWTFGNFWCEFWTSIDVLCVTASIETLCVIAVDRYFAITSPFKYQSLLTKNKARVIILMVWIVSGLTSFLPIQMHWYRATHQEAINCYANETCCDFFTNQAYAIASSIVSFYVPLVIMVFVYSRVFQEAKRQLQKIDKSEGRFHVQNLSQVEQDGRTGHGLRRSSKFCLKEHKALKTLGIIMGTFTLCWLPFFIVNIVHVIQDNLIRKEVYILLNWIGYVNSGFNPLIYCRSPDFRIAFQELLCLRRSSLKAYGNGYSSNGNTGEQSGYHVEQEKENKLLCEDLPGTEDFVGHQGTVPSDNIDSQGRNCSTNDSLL
Sequence of AP-2 complex subunit beta (Homo sapiens) (P63010 whole entry, looked up, the tested form may be a part, one chain of several): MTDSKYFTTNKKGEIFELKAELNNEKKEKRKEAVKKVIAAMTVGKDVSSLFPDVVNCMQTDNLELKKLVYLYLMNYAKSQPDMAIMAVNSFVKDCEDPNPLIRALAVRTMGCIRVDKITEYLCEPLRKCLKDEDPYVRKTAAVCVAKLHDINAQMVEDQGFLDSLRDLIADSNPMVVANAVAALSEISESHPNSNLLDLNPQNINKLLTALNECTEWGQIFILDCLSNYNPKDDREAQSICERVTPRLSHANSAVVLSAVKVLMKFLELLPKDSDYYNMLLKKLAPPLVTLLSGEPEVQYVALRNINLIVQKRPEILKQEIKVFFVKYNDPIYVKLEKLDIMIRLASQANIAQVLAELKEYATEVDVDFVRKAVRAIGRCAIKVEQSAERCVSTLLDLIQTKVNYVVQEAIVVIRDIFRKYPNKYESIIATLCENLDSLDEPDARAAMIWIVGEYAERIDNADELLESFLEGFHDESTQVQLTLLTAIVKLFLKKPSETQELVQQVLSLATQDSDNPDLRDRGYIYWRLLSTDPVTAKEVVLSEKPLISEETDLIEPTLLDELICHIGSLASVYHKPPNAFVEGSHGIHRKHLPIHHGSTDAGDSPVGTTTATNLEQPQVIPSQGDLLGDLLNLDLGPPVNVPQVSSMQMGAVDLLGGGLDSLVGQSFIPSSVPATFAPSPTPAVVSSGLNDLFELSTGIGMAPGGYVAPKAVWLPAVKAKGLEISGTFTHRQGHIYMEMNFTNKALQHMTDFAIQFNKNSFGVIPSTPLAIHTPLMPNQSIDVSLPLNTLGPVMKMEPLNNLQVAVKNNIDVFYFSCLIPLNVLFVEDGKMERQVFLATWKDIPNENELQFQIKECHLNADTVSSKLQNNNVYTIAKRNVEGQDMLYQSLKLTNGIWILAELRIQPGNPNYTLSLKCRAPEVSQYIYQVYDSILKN

CCOc1ccccc1C(=O)NCCC(=O)O
60.3%: double positive events [1]
inactive: vesicle binding response [1] 64.9% | inhibition [2] -17.1% | aptamer binding inhibition [3] 1% | response [4] 12.6% | inhibition [5] 19.4% | response [6] 1.48% | binding (% of control) [7] 105% | inhibition [9] 13% | differentiation response [10] 16.9%
active: efflux inhibition (fraction of control) [8] 0.92

CCc1nnc(SCc2cccc(F)c2)nc1CC
inactive: GFP response vs DMSO [11] 104% | GFP response vs DMSO [12] 96.1% | GFP response vs DMSO [13] 95.5% | GFP response vs DMSO [14] 89% | percent response vs DMSO [15] 97.8%

COc1ccc2cc(-c3nc4ccccc4n3C)c(=O)oc2c1
65.4%: double positive events [1]
inactive: vesicle binding response [1] 147% | inhibition [2] -9.79% | aptamer binding inhibition [3] 1% | response [4] -16.5% | response [6] -29.1% | binding (% of control) [7] 95.5% | efflux inhibition (fraction of control) [8] -0.2 | inhibition [9] 7% | differentiation response [10] 17.8%

C(=C\c1ccccc1)/CN1CCN(C(c2ccccc2)c2ccccc2)CC1
66.7%: double positive events [1]
inactive: inhibition [2] -1.3% | superoxide response (% of plate) [16] 86.5% | aptamer binding inhibition [3] 0% | response [4] 11.4% | inhibition [5] 0.96% | response [6] 0.39% | binding (% of control) [7] 120% | efflux inhibition (fraction of control) [8] -0.24 | inhibition [9] 16% | differentiation response [10] 1.64%

O=C(NC(=S)NC1CCS(=O)(=O)C1)c1cccc([N+](=O)[O-])c1 (configuration not stated)
inactive: GFP response vs DMSO [11] 101% | GFP response vs DMSO [12] 105% | GFP response vs DMSO [13] 101% | GFP response vs DMSO [14] 105% | percent response vs DMSO [15] 106%

CCn1c(SCCC(C)C)nnc1-c1c[nH]c2ccccc12
inactive: GFP response vs DMSO [11] 95.2% | GFP response vs DMSO [12] 96.1% | GFP response vs DMSO [13] 96.3% | GFP response vs DMSO [14] 100% | percent response vs DMSO [15] 96.7%

Cc1cc(C)c2nc3nc(C)cc(C)c3c(N)c2c1
inactive: GFP response vs DMSO [11] 99% | GFP response vs DMSO [12] 103% | GFP response vs DMSO [13] 76.7% | GFP response vs DMSO [14] 93.9% | percent response vs DMSO [15] 75.9%

COc1ccc(S(=O)(=O)N2CCN(C(=O)COc3ccc4c(C)cc(=O)oc4c3)CC2)cc1
inactive: inhibition [2] 3.67% | superoxide response (% of plate) [16] 96.9% | aptamer binding inhibition [3] -1% | response [4] 11.5% | inhibition [5] -2.78% | response [6] 0.22% | binding (% of control) [7] 103% | efflux inhibition (fraction of control) [8] 0.3 | inhibition [9] -3% | differentiation response [10] 4%
90%: double positive events [1]

COC(=O)c1cc(-c2ccc(OC)c(OC)c2)on1
64.8%: double positive events [1]
inactive: vesicle binding response [1] 155% | inhibition [2] -0.45% | aptamer binding inhibition [3] -1% | response [4] 17.4% | inhibition [5] 35.3% | response [6] -27.6% | binding (% of control) [7] 107% | inhibition [9] 0% | differentiation response [10] 31.5%
active: efflux inhibition (fraction of control) [8] 0.61

CC(Oc1ccc2ccccc2c1)C(=O)NNC(=S)NC(=O)c1ccco1 (configuration not stated)
inactive: GFP response vs DMSO [13] 101% | percent response vs DMSO [15] 112% | fluorescence change (kMESF span) [17] 2.02
active: GFP response vs DMSO [11] 312% | GFP response vs DMSO [12] 175% | GFP response vs DMSO [14] 187%

CC(C)[C@@H]1COC(c2cccc(C3=N[C@H](C(C)C)CO3)c2)=N1
inactive: GFP response vs DMSO [11] 99% | GFP response vs DMSO [12] 98.2% | GFP response vs DMSO [13] 101% | GFP response vs DMSO [14] 97.2% | percent response vs DMSO [15] 95.8%

O=C(Nc1nnc(-c2ccc(Cl)cc2)o1)c1ccccc1Br
inactive: GFP response vs DMSO [12] 120% | GFP response vs DMSO [13] 99.6% | GFP response vs DMSO [14] 133% | percent response vs DMSO [15] 95.3% | fluorescence change (kMESF span) [17] 0.5
active: GFP response vs DMSO [11] 174%

Clc1cccc(CN2COc3c(cc(Cl)c4cccnc34)C2)c1
inactive: GFP response vs DMSO [11] 127% | GFP response vs DMSO [12] 130% | GFP response vs DMSO [13] 101% | GFP response vs DMSO [14] 95% | percent response vs DMSO [15] 95.3% | fluorescence change (kMESF span) [17] 1.92
